Source: PubChem BioAssay (National Center for Advancing Translational Sciences (NCATS))
DT40 TDP1 CPT: DT40-hTDP1 cell growth loss with CPT | chicken DT40 Tdp1-/-;hTDP1 cells + 20 nM CPT, ATP luminescence, 48 h | Potency, µM (top dose mostly 46.2 µM), without a hit: at the top dose activity change, negative = growth inhibition, hits mostly inhibitors | 420,000 tested, 12% active; note: potency is the fitted concentration of half-maximal effect; % is set by controls: 0 for no effect and ±100 for the full control effect; nearly all actives have a fitted effect of over 55% in size
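Cell growth measured by CellTiter-Glo luminescence after a minimum 48 h, 37 C compound exposure with 20 nM CPT in Tdp1-knockout DT40 cells stably expressing hTDP1, seeded 400/well; qHTS titration format.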
DRD3 agonist: D3 dopamine receptor (human) agonism; P35462; D3R DiscoveRx beta-arrestin cells, luminescence, 90 min; max activation, %; 410,000 tested, 0.58% active; in the data active = max activation above about 30%; note: 0% is about no effect
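Agonist-mode cell screen: cells plated at 1500/well and incubated overnight at 37 °C, then exposed to library compounds for 90 min at 37 °C. Detection reagent was added for 30–60 min at room temperature, and luminescence was read.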
D3 antag: blocks the human D3 dopamine receptor. 360,000 tested, 2.5% active. P35462. AID 652054. D3R cells, DiscoveRx beta-arrestin luminescence, antagonist mode; active compounds read low. max response, negative = inhibition, %; in the data active = max response below about -50%; inconclusive = no clear call, values can overlap the other calls; note: % is set by controls: 0 for no effect and ±100 for the full control effect
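Cells expressing the human receptor were seeded at 1500 cells/well, incubated overnight at 37 degrees C in 5% CO2, then exposed to library compounds with dopamine controls for 90 minutes at 37 degrees C before luminescent detection.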
IL-1B inflam inh: inflammasome signaling inhibition, IL-1 beta readout; activity change, % at 57.5 µM; 360,000 tested, 4.7% active; AID 743279; THP-1 LPS/ATP IL-1B secretion, AlphaLISA, 16 h; active compounds read low; in the data active = activity change below about -50%; inconclusive = mostly about -30% to -49%; note: % is set by controls: 0 for no effect and ±100 for the full control effect
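THP-1 cells pretreated 1 hr with compounds (up to 57.5 uM final), then stimulated with LPS (250 ng/mL final) plus ATP (1.25 mM final); secreted IL-1B measured by AlphaLISA after 16 hr, decreased signal indicating inhibition.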
DT40 TDP1 no CPT: qHTS for Inhibitors of human tyrosyl-DNA phosphodiesterase 1 (TDP1): qHTS in cells in absence of CPT; DT40 Tdp1-/- hTDP1 cells, no CPT, ATP luminescence, 48 h; Potency, µM (highest dose often 46.2 µM), inactives show at the highest dose activity change, negative = growth inhibition, usual class: inhibitors; 420,000 tested, 15% active; note: potency is the fitted concentration of half-maximal effect; % is set by controls: 0 for no effect and ±100 for the full control effect; nearly all actives have a fitted effect of over 55% in size
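A cellular qHTS used chicken DT40 cells lacking endogenous Tdp1 but carrying stably transfected human TDP1. Compounds were applied without camptothecin, and cell growth kinetics were judged by ATP-dependent luminescence after ≥48 hr.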
ClpP mod: qHTS Assay for Activators of ClpP; ATP-dependent Clp protease proteolytic subunit (Bacillus subtilis (strain 168)), P80244; purified B. subtilis ClpP, FRET peptide cleavage, 20 min; Potency, µM (highest dose often 57.5 µM), inactives show top-dose activity change, negative = active; 340,000 tested, 1.9% active; active = well fitted falling curve with a large enough effect; inconclusive = small, poorly fitted or top-dose-only effect; inactive = no such curve, though single readings can be large or run the other way; note: potency is the fitted concentration of half-maximal effect; the source files actives as falling curves though it sought activators and does not explain the sign; nearly all actives have a fitted effect of over 65% in size
Target sequence (P80244 whole entry, looked up): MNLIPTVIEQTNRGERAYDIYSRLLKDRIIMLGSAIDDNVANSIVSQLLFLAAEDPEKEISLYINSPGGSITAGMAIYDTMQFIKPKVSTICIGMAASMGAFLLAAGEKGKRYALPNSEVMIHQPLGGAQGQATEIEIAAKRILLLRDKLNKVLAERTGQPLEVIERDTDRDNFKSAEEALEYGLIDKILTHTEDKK
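Buffer: 100 mM Tris/HCl pH8, 100 mM KCl, 0.05% low protease BSA, 2.5% glycerol, 0.01% Tween-20. ClpP 10 microg/mL final; 20 min RT; delta FRET normalized to ADEP and DMSO controls.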
Starred values were filed as active, the others as inactive; i = inactive; ? = inconclusive; · = no result given; ! = a repeat was not active; [ ] = remark or other dose. Hits are enriched below; roughly 21% of the tested compounds scored in any of these assays. Unless noted, calls come from the whole dose curve; as a rule, active = well fitted inhibition curve with a large enough effect; inconclusive = small, poorly fitted or top-dose-only effect; inactive = flat fitted curve, though single readings scatter.

SMILES | DT40 TDP1 CPT | DRD3 agonist | D3 antag | IL-1B inflam inh | DT40 TDP1 no CPT | ClpP mod
O=C(C[n+]1cc(-c2ccc(Cl)c(Cl)c2)n2c1CCC2)OCc1ccccc1 | -13% | -7 | 5 | i | -14% | -4%
Cc1ccc(-c2nn(-c3ccc(F)cc3)cc2C(=O)N(C)CC(=O)Nc2ccc(N3CCOCC3)cc2)cc1 | ? | -2 | 3 | 14 | 15µM* | ·
CCOC(=O)c1c(-c2ccc(OC)cc2)csc1NC(=O)CCN1CCOCC1 | ? | -18 | -4 | -10 | 18µM* | ·
COc1ccc(/C=C/C(=O)c2ccc(Cl)s2)cc1O | ? | -8 | -72* | -27 | 18µM* | 0%
COc1ccc(-c2ccc3c(N)c(C(=O)c4ccc(OC)c(OC)c4)sc3n2)cc1 | 9.2µM*! | 22 | 12 | 2 | 9.2µM* | -11%
Cc1ccc(NC(=O)C2CCCN2C(=O)NC2CCCCC2)cc1F (centres undefined) | 6% | -2 | -10 | 22 | 5% | ·
O=C(Nc1ccc(Cl)c(Cl)c1)N(Cc1c[nH]c2ccccc12)C1CCCCC1 | 5.8µM* | -4 | · | · | 9.2µM* | -8%
COc1ccc(CC(=O)Nc2nc(-c3cccnc3)cs2)cc1 | ? | -10 | -12 | 17 | 26µM* | -25%
CCOC(=O)N1CCC(NC(=O)c2ccc3c(c2)N(Cc2ccccc2)C(=O)c2ccccc2S3(=O)=O)CC1 | ? | 7 | · | · | ? | -4%
CC(C)c1c(C(=O)N2CCN(CCO)CC2)cnn1-c1nccc(-c2cccs2)n1 | 26%[9.04 µM] | · | · | · | -14% | ·
COCc1ccc(-c2c(-c3cc(OC)cc(OC)c3)oc(=O)c3cc(OC)c(OC)cc23)cc1 | 16µM* | 21 | 46 | 0 | 21µM* | ?
O=C1CCCN1C1CCN(Cc2ccccc2)S(=O)(=O)N1 (centres undefined) | -9% | 0 | -5 | 1 | -16% | -5%
CC1CCCCC1NC(=O)CSc1nnc(C(F)(F)F)n1C (centres undefined) | -3% | 1 | -4 | -15 | 10% | 0%
CSc1cccc(NC(=O)c2cnn(-c3ccc(F)cc3)c2-n2cccc2)c1 | · | -11 | · | · | · | ?
CCCCCCSc1cc(-c2nc3cc(C)ccn3c2NCCCC)ccc1OC | 13µM* | -26 | 54 | -87* | 16µM* | 16µM*
O=C(O)c1ccc(N=C2c3ccccc3-c3ccccc32)cc1 | 9% | 5 | 14 | -4 | 19% | ·
CCOC(=O)c1cnc(-n2nc(C)cc2C)nc1NCc1ccccc1 | 3.3µM* | -4 | -20 | -111* | 5.2µM* | -16%
COc1cc(-c2noc(C)c2C#CCO)cc(OC)c1OC | ? | 0 | -7 | -9 | 13µM*! | -4%
COc1ccc(-c2cc(NC=O)c3ncc(-c4ccc(OC)c(OC)c4)n3c2)cc1 | 0.73µM* | 1 | 33 | -11 | 1µM* | ?
